# Source: PubChem BioAssay (EPA / NIEHS)
# Records with an inconclusive call do not appear. Active and inactive are the calls of the source. How the source made its calls, unless noted: active means hit-call score of the fitted dose curve at least 0.9, where 1 is the maximum; inactive means score below 0.9.
# Key:
# [1] = biological target: Paired box protein Pax-6 (Homo sapiens) (UniProt P26367); test: ATG_Pax6_CIS: Attagene CIS-FACTORIAL HepG2 Assay for human Paired Box 6 (PAX6) (AID 2282956); settings: HepG2 CIS-FACTORIAL PAX6 reporter transcription, RNA readout; actives raise or lower the signal
# Chain of Paired box protein Pax-6 (Homo sapiens) (P26367 whole entry, looked up): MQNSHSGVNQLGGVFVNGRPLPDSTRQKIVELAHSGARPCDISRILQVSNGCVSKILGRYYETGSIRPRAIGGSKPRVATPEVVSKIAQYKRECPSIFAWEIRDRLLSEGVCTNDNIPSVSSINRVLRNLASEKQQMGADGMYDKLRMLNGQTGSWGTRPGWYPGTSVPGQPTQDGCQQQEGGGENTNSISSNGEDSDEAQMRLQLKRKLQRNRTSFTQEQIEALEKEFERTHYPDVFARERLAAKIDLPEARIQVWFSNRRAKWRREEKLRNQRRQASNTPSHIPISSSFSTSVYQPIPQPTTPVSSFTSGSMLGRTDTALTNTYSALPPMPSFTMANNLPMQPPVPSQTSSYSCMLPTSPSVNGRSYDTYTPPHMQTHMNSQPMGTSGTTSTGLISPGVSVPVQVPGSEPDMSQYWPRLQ
# In short: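 Transient MRTU transfection of HepG2 → compound exposure 24 h → TriZol RNA, oligo(dT) RT → PCR, 6-FAM primer extension, HpaI cut → capillary electrophoresis; activity fitted both directions against DMSO.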
# [2] = ATG_PXRE_CIS: Attagene CIS-FACTORIAL HepG2 Assay for human Pregnane X Receptor Element (PXRE) (AID 2282957); settings: HepG2 Attagene CIS-FACTORIAL PXRE reporter, mRNA; actives raise or lower the signal
# In short: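 Cis-element reporter mRNA in human hepatoma HepG2 cells is measured 24 h post-dosing by RT-PCR, primer-extension labeling and capillary electrophoresis; gain or loss of signal is fitted relative to DMSO.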
# [3] = ATG_PPRE_CIS: Attagene CIS-FACTORIAL HepG2 Assay for human Peroxisome Proliferator-activated Response Element (PPRE) (AID 2282958); settings: HepG2 PPRE cis-element reporter, Attagene transcription factor profiling; actives raise or lower the signal
# In short: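 Endogenous PPRE-driven transcription is measured in HepG2 cells carrying transfected multi-reporter constructs. Reporter transcripts are quantified by RT-PCR, HpaI digestion and capillary electrophoresis 24 h after dosing. DMSO baseline, bidirectional fit.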
# [4] = ATG_RORE_CIS: Attagene CIS-FACTORIAL HepG2 Assay for human RAR-related Orphan Receptor Element (RORE) (AID 2282959); settings: HepG2 Attagene cis-factorial RORE reporter, mRNA; actives raise or lower the signal
# In short: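 RORE reporter transcripts reflecting endogenous factor activity were read after 24 h compound exposure of transfected HepG2 cells, using reverse transcription, PCR, fluorescent labelling and capillary electrophoresis sizing. Gain or loss fitted against DMSO.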
# [5] = ATG_Sox_CIS: Attagene CIS-FACTORIAL HepG2 Assay for human SRY-box transcription factor (SOX) (AID 2282960); settings: HepG2 Attagene cis-factorial SOX reporter, mRNA; actives raise or lower the signal
# In short: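 Reporter transcripts, measured by RT-PCR and capillary electrophoresis of labelled fragments, report endogenous SOX transcription factor activity. Transiently transfected human HepG2 cells receive chemical for 24 h; changes in either direction are fitted relative to DMSO.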
# [6] = biological target: Transcription factor Sp1 (Homo sapiens) (UniProt P08047); test: ATG_Sp1_CIS: Attagene CIS-FACTORIAL HepG2 Assay for human Specificity Protein 1 (Sp1) (AID 2282961); settings: HepG2 Sp1 cis-reporter transcription, actives raise or lower the signal
# Chain of Transcription factor Sp1 (Homo sapiens) (P08047 whole entry, looked up): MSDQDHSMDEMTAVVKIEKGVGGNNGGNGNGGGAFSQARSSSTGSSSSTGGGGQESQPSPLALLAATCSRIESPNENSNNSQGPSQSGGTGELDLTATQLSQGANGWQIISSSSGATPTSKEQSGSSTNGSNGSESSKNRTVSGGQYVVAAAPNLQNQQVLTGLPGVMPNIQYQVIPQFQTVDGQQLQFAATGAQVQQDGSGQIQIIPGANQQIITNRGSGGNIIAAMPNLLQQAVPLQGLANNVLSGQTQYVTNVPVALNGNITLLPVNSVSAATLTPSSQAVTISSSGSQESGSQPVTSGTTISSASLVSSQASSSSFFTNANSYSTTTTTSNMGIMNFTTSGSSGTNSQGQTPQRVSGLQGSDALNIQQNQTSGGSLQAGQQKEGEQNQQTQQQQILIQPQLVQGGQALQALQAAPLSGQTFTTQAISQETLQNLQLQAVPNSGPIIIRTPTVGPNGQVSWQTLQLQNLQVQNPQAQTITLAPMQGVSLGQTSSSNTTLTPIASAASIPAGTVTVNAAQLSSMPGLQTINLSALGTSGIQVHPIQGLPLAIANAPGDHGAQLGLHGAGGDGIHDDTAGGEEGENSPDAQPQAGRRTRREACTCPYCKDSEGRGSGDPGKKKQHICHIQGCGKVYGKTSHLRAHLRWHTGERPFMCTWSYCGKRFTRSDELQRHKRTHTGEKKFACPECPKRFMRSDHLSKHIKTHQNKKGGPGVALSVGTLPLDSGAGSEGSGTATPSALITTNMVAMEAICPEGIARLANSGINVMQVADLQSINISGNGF
# In short: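 Read-out is reporter transcript level, measured by RT-PCR and fluorescent capillary electrophoresis after 24 h chemical treatment. System: transiently transfected HepG2 cells reporting endogenous transcription factor activity; gain or loss fitted against DMSO baseline.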
# [7] = biological target: Signal transducer and activator of transcription 3 (Homo sapiens) (UniProt P40763); test: ATG_STAT3_CIS: Attagene CIS-FACTORIAL HepG2 Assay for human Signal Transducer and Activator of Transcription 3 (STAT3) (AID 2282963); settings: HepG2, Attagene cis-factorial STAT3 reporter transcription; actives raise or lower the signal
# Chain of Signal transducer and activator of transcription 3 (Homo sapiens) (P40763 whole entry, looked up): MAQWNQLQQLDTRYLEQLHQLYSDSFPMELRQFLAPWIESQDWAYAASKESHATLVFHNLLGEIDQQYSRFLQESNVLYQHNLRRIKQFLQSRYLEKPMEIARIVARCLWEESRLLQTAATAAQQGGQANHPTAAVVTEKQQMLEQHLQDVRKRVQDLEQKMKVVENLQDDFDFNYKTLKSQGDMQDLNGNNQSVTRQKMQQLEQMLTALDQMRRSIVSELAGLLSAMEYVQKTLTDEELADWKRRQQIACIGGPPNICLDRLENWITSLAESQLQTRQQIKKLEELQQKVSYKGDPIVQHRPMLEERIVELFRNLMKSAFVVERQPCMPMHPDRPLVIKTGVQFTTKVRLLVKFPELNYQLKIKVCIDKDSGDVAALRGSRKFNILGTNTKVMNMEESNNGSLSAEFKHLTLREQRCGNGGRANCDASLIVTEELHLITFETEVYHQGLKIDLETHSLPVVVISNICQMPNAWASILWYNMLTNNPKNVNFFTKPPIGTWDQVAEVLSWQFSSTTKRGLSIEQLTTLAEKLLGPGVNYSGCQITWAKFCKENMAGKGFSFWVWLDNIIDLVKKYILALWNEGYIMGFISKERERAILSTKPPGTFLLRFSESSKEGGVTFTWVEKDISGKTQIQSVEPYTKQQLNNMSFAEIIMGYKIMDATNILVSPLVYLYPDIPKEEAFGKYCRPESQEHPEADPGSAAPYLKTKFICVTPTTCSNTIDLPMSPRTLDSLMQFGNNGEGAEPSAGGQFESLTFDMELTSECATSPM
# In short: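 Transcript-level reporter assay. HepG2 transient MRTU transfection, 24 h exposure, fluorescence detection after RT-PCR and CE; DMSO baseline.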
# [8] = ATG_TA_CIS: Attagene CIS-FACTORIAL HepG2 Assay for human TA Basal Promoter (AID 2282964); settings: HepG2 Attagene CIS-factorial TA basal promoter reporter; actives raise or lower the signal
# In short: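 HepG2 cells transiently transfected with multiple reporter units under cis promoter elements, reporting endogenous transcription factor activity; this endpoint tracks the TA basal promoter as background control. Reporter mRNA after 24 h dosing measured by RT-PCR/capillary electrophoresis; bidirectional fits versus DMSO.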
# [9] = ATG_TCF_b_cat_CIS: Attagene CIS-FACTORIAL HepG2 Assay for human T-Cell-Factor with beta-catenin (TCF/b-cat) (AID 2282965); settings: HepG2 TCF/beta-catenin cis-reporter transcription, actives raise or lower the signal
# In short: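 HepG2 cells transiently transfected with multiple cis-promoter-regulated reporter transcription units, so endogenous transcription factor activity is measured. Reporter mRNA read 24 hours after dosing by RT-PCR, fluorescent labelling and capillary electrophoresis; bidirectional fitting against DMSO.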
# [10] = ATG_TAL_CIS: Attagene CIS-FACTORIAL HepG2 Assay for human TAL Basal Promoter (AID 2282966); settings: HepG2 Attagene cis-factorial TAL promoter reporter; actives raise or lower the signal;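 further: background control endpoint measuring basal TAL promoter reporter mRNA not a specific factor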
# In short: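 In this cell-based multiplex, HepG2 liver cells bearing cis-promoter reporter constructs are dosed for 24 hours. Total RNA is reverse-transcribed and amplified, labelled fragments are sized by capillary electrophoresis, and signal changes are fitted bidirectionally versus DMSO.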
# [11] = ATG_TGFb_CIS: Attagene CIS-FACTORIAL HepG2 Assay for human Transforming Growth Factor (TGF) (AID 2282967); settings: HepG2 Attagene CIS TGFb reporter, mRNA transcription; actives raise or lower the signal
# In short: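 HepG2 cells transiently transfected with cis-promoter-driven multiple reporter units measure endogenous TF activity; reporter mRNA quantified at 24 h by RT-PCR, FAM labeling, HpaI digestion and capillary electrophoresis. Bidirectional fit vs DMSO.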
# [12] = ATG_VDRE_CIS: Attagene CIS-FACTORIAL HepG2 Assay for human Vitamin D Receptor Element (VDRE) (AID 2282968); settings: HepG2 VDRE cis-reporter transcription, actives raise or lower the signal
# In short: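 RT-PCR/CE readout of reporter mRNA; HepG2, transient transfection, 24 h dosing; DMSO baseline; bidirectional analysis.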
# [13] = biological target: X-box-binding protein 1 (Homo sapiens) (UniProt P17861); test: ATG_Xbp1_CIS: Attagene CIS-FACTORIAL HepG2 Assay for human X-box Binding Protein 1 (XBP1) (AID 2282972); settings: HepG2 XBP1 cis-element reporter, Attagene multiplex; actives raise or lower the signal
# Chain of X-box-binding protein 1 (Homo sapiens) (P17861 whole entry, looked up): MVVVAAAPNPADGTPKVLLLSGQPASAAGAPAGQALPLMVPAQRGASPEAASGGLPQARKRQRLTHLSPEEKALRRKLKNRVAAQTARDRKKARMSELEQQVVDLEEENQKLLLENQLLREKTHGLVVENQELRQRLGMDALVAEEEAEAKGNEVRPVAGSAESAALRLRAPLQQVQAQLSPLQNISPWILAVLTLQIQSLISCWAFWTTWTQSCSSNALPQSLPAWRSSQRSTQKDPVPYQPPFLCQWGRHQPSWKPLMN
# In short: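 HepG2, transient MRTU transfection (cis-promoter driven), 24 h compound exposure. Total RNA → oligo(dT) RT → PCR → 6-FAM labeling → HpaI cut → CE. Bidirectional fit vs DMSO.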
# [14] = ATG_M_19_TRANS: Attagene TRANS-FACTORIAL HepG2 Assay for M19 Transcription Factor (Internal Marker) (AID 2282974; active means hit-call score of the fitted dose curve at least 0.9, where 1 is the maximum); settings: HepG2 Attagene TRANS-FACTORIAL M19 internal marker reporter
# In short: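 Background-control readout: after 24 h chemical exposure of transfected HepG2 carrying GAL4-driven reporter units, RNA was reverse-transcribed, amplified, fluorescently labeled and sized by capillary electrophoresis; gain-of-signal fit against DMSO.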
# [15] = ATG_SREBP_CIS: Attagene CIS-FACTORIAL HepG2 Assay for human Sterol Regulatory Element Binding (SREBP) (AID 2282962); settings: HepG2 Attagene cis-factorial SREBP reporter, mRNA; actives raise or lower the signal
# In short: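 Transfected HepG2 (cis-regulated reporter library, endogenous TFs) → compound 24 h → total RNA → oligo(dT) RT → reporter-specific PCR → FAM primer extension, HpaI cut → CE fluorescence. Fit bidirectional vs DMSO.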
# [16] = biological target: Estrogen receptor (Homo sapiens) (UniProt P03372); test: ATG_ERa_TRANS: Attagene TRANS-FACTORIAL HepG2 Assay for human Estrogen Receptor alpha (ERa) (AID 2282970; active means hit-call score of the fitted dose curve at least 0.9, where 1 is the maximum); settings: HepG2 Attagene TRANS ERa GAL4 reporter, mRNA
# Chain of Estrogen receptor (Homo sapiens) (P03372 whole entry, looked up, the tested form may be a part): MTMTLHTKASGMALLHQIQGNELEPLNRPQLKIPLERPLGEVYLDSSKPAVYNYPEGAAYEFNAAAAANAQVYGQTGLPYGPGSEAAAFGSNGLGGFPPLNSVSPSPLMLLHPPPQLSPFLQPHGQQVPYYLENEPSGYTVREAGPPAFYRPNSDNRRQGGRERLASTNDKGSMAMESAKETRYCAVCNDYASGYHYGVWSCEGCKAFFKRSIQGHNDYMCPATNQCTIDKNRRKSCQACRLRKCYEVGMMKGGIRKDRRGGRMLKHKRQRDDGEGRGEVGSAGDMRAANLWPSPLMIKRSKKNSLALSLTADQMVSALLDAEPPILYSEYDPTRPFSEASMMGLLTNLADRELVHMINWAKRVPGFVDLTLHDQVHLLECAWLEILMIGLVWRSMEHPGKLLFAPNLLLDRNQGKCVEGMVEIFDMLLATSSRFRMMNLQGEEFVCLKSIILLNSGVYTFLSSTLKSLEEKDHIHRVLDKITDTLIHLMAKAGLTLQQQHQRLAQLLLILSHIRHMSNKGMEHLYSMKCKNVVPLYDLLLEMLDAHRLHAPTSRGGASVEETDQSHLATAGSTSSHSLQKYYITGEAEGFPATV
# In short: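 After 24 h of compound treatment, RNA from HepG2 cells bearing transfected GAL4-UAS reporter constructs is converted to cDNA, amplified and fluorescently labelled. Capillary electrophoresis resolves the ERa-linked reporter; DMSO serves as negative control.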
# [17] = biological target: Nuclear receptor subfamily 1 group I member 3 (Homo sapiens) (UniProt Q14994); test: ATG_CAR_TRANS: Attagene TRANS-FACTORIAL HepG2 Assay for human Constitutive Androstane Receptor (CAR) (AID 2282969; active means hit-call score of the fitted dose curve at least 0.9, where 1 is the maximum;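 further: activators raise reporter mRNA above DMSO so AC50 marks induction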); settings: HepG2 Attagene TRANS-FACTORIAL CAR reporter
# Chain of Nuclear receptor subfamily 1 group I member 3 (Homo sapiens) (Q14994 whole entry, looked up, the tested form may be a part): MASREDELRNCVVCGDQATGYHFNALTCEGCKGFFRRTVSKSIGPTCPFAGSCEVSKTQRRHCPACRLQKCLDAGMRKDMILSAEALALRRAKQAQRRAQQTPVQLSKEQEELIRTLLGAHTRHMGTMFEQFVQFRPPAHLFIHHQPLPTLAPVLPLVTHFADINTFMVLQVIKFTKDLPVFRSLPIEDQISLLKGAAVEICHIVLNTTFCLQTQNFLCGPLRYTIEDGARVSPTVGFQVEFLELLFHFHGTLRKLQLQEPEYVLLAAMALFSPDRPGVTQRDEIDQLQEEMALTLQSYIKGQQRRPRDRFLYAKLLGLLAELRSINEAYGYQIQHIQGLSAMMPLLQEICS
# In short: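 HepG2 cells transiently transfected with multiplexed GAL4-UAS reporter units expressing chimeric NR-Gal4 proteins; compound exposure 24 h. Reporter mRNA measured by RT-PCR, 6-FAM labelling, HpaI digestion and capillary electrophoresis; gain-of-signal fitted against DMSO baseline.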
# [18] = ATG_GAL4_TRANS: Attagene TRANS-FACTORIAL HepG2 Assay for GAL4 (Internal Marker) (AID 2282976; active means hit-call score of the fitted dose curve at least 0.9, where 1 is the maximum); settings: HepG2 Attagene TRANS GAL4 internal marker reporter
# In short: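 RT-PCR/capillary electrophoresis readout of reporter mRNA. HepG2, transient MRTU transfection (GAL4-UAS reporters), 24 h compound exposure. Background-control endpoint, positive direction vs DMSO baseline.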
structure (smiles),measurement,setting,value
CN(C)C(=O)NC1(c2ccccc2)CCN(CCC[C@]2(c3ccc(Cl)c(Cl)c3)CCCN(C(=O)c3ccccc3)C2)CC1,AC50,[1],4.94 µM (active)
same,AC50,[2],0.119 µM (active)
same,AC50,[3],4.58 µM (active)
same,AC50,[4],4.93 µM (active)
same,outcome,[5],inactive
same,AC50,[6],4.73 µM (active)
same,AC50,[7],4.4 µM (active)
same,outcome,[8],inactive
same,outcome,[9],inactive
same,outcome,[10],inactive
same,outcome,[11],inactive
same,AC50,[12],2.75 µM (active)
same,AC50,[13],4.69 µM (active)
same,outcome,[14],inactive
CN(C)CCCN(C)CCCN(C)C,outcome,[1],inactive
same,AC50,[2],25.6 µM (active)
same,outcome,[3],inactive
same,outcome,[4],inactive
same,outcome,[5],inactive
same,outcome,[6],inactive
same,outcome,[15],inactive
same,outcome,[7],inactive
same,outcome,[8],inactive
same,outcome,[9],inactive
same,outcome,[10],inactive
same,outcome,[11],inactive
same,outcome,[16],inactive
same,outcome,[13],inactive
same,outcome,[14],inactive
O=NO,outcome,[1],inactive
same,outcome,[2],inactive
same,outcome,[3],inactive
same,outcome,[4],inactive
same,outcome,[5],inactive
same,outcome,[6],inactive
same,outcome,[7],inactive
same,outcome,[8],inactive
same,outcome,[9],inactive
same,outcome,[10],inactive
same,outcome,[11],inactive
same,outcome,[12],inactive
same,outcome,[17],inactive
same,outcome,[13],inactive
same,outcome,[18],inactive
OCC(CO)n1cnc(-c2ccc(F)cc2)c1-c1ccnc(Oc2ccccc2)n1,outcome,[1],inactive
same,AC50,[2],7.89 µM (active)
same,AC50,[3],0.357 µM (active)
same,outcome,[4],inactive
same,outcome,[5],inactive
same,outcome,[6],inactive
same,outcome,[7],inactive
same,outcome,[8],inactive
same,outcome,[9],inactive
same,outcome,[10],inactive
same,outcome,[11],inactive
same,outcome,[12],inactive
same,outcome,[17],inactive
same,outcome,[13],inactive
same,outcome,[14],inactive
COc1ccc(OC(F)(F)F)cc1CN[C@H]1CCCN[C@H]1c1ccccc1,outcome,[1],inactive
same,AC50,[2],1.85 µM (active)
same,outcome,[4],inactive
same,outcome,[5],inactive
same,outcome,[6],inactive
same,outcome,[7],inactive
same,outcome,[8],inactive
same,outcome,[9],inactive
same,outcome,[10],inactive
same,outcome,[11],inactive
same,AC50,[12],4.99 µM (active)
same,outcome,[17],inactive
same,outcome,[16],inactive
same,outcome,[13],inactive
same,outcome,[14],inactive
Cc1occc(=O)c1O,outcome,[1],inactive
same,outcome,[2],inactive
same,outcome,[4],inactive
same,outcome,[5],inactive
same,outcome,[6],inactive
same,outcome,[15],inactive
same,outcome,[7],inactive
same,outcome,[8],inactive
same,outcome,[9],inactive
same,outcome,[10],inactive
same,outcome,[11],inactive
same,outcome,[12],inactive
same,outcome,[13],inactive
same,outcome,[14],inactive
same,outcome,[18],inactive
Nc1nc(=S)c2[nH]cnc2[nH]1,outcome,[1],inactive
same,AC50,[2],100 µM (active)
same,outcome,[4],inactive
same,outcome,[5],inactive
same,outcome,[6],inactive
same,outcome,[15],inactive
same,outcome,[7],inactive
same,outcome,[8],inactive
same,outcome,[9],inactive
same,outcome,[10],inactive
same,outcome,[11],inactive
same,outcome,[17],inactive
same,outcome,[16],inactive
same,outcome,[13],inactive
O=C1c2c(O)cccc2Cc2cccc(O)c21,outcome,[1],inactive
same,outcome,[2],inactive
same,outcome,[3],inactive
same,outcome,[4],inactive
same,outcome,[5],inactive
same,outcome,[6],inactive
same,outcome,[7],inactive
same,outcome,[8],inactive
same,outcome,[9],inactive
same,outcome,[10],inactive
same,outcome,[11],inactive
same,outcome,[13],inactive
same,outcome,[18],inactive
O=C1OC(c2ccc(O)cc2)(c2ccc(O)cc2)c2ccccc21,AC50,[1],36.6 µM (active)
same,outcome,[2],inactive
same,AC50,[4],26.7 µM (active)
same,outcome,[5],inactive
same,AC50,[6],41.2 µM (active)
same,AC50,[15],27.6 µM (active)
same,outcome,[7],inactive
same,AC50,[8],27.7 µM (active)
same,AC50,[9],27.5 µM (active)
same,AC50,[10],46.8 µM (active)
same,outcome,[11],inactive
same,AC50,[12],6.27 µM (active)
same,AC50,[13],30 µM (active)
same,outcome,[14],inactive
